# Screens (PubChem BioAssay)
# VLA-4 inh – inhibition in human VLA-4 binding assay, primary screen, VLA-4 allosteric modulator project, MLPCN library, flow cytometry, VLA-4 expressing cells | Integrin alpha-4 (Homo sapiens), P13612 | ligand binding flow cytometry | inhibition, % (about 7 µM as worked out from the volumes in the protocol) | hit rate 0.2% among 330,000 | AID 2557, 2010; in the data active means inhibition above about 50%
# Target sequence (P13612 whole entry, looked up): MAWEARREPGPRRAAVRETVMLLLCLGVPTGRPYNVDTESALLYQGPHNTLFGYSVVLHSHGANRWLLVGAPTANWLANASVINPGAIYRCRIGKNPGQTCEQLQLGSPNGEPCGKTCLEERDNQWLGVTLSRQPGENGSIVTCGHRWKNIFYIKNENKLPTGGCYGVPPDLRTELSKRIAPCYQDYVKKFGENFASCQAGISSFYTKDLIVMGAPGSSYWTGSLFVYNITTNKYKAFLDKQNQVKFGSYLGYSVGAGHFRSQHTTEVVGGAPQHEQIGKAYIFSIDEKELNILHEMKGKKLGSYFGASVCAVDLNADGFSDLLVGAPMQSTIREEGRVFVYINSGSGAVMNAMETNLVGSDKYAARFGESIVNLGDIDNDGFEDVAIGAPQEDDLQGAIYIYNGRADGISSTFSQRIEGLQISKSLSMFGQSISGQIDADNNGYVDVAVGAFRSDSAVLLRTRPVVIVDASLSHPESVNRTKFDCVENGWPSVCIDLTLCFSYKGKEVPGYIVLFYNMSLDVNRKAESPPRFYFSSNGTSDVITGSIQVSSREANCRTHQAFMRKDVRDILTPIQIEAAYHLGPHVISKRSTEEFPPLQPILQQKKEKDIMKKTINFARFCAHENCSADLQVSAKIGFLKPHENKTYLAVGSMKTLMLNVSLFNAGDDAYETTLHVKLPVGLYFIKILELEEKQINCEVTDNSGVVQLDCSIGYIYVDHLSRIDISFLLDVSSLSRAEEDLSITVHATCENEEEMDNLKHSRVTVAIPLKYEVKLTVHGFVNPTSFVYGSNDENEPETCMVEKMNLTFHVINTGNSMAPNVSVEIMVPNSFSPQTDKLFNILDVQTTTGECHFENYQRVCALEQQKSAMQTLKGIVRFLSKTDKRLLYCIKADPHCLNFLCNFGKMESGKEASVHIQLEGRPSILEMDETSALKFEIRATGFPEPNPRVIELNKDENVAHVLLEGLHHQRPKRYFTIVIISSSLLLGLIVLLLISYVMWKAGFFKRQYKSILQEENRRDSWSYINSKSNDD
# MEP2 TOR yeast – modulators of MEP2-GFP levels in yeast, primary screen, S. cerevisiae, multiplex flow cytometry, MLPCN library. GFP response vs DMSO, % at 10 µM. hit rate 0.51% among 330,000. S. cerevisiae MEP2-GFP strain, 3 h; 100% = DMSO control level;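 active means GFP response versus DMSO above a set limit, roughly screen mean plus 3 SD, cut at about 180% in these data; inconclusive means fewer than 70 cells counted for a yeast strain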;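 further: median GFP fluorescence of the barcode-gated MEP2-GFP cells per well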
# CIT2 TOR yeast – modulators of CIT2-GFP expression in yeast, primary screen, S. cerevisiae, GFP fusion, multiplex flow cytometry, MLPCN library; S. cerevisiae CIT2-GFP strain, 3 h; 100 means same as DMSO wells; GFP response vs DMSO, % at 10 µM; hit rate 0.065% among 320,000; AID 2029, 2009;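 active means GFP response relative to DMSO above a set limit, near the screen mean plus 3 SD, cut at about 150% in these data; inconclusive means Fewer than 70 cells measured for a yeast strain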;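 further: ratio of well median GFP fluorescence to mean of DMSO wells on the plate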
# AGP1 TOR yeast – modulators of AGP1-GFP expression in yeast TOR pathway, primary screen, cell-based, multiplex flow cytometry, S. cerevisiae, MLPCN library; 3 h; GFP as percent of DMSO wells; GFP response vs DMSO, % at 10 µM; hit rate 0.02% among 320,000; AID 2066, 2009;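 active means GFP response relative to DMSO above a set limit, near screen average plus 3 SD, cut at about 150% in these data; inconclusive means fewer than 70 cells counted for the yeast strain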;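 further: median GFP channel fluorescence of the gated AGP1 strain per well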
# RPL19A TOR yeast – RPL19A-GFP expression modulators in yeast, primary screen, cell-based, S. cerevisiae, multiplex flow cytometry, MLPCN | S. cerevisiae RPL19A-GFP strain, 3 h; active compounds read low | percent response vs DMSO, % at 10 µM | hit rate 0.3% among 330,000 | AID 2025, 2009;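 active means percent response vs DMSO below 50%; inconclusive means fewer than 70 events counted for the yeast strain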;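 further: median channel GFP fluorescence of the barcoded RPL19A-GFP strain; lower means less RPL19A-GFP as with rapamycin TOR inhibition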
# LAP4-GFP MLPCN – modulators of LAP4-GFP expression in yeast, primary screen, S. cerevisiae, multiplex flow cytometry, MLPCN library; 3 h; median GFP as percent of DMSO wells; GFP response vs DMSO, % at 10 µM; hit rate 0.34% among 320,000; AID 2023, 2009;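 active means GFP response vs DMSO above a set limit, about the screen mean plus 3 SD, cut at about 150% in these data; inconclusive means under 70 cell events counted for the yeast strain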
# A number is an active result; - = inactive; ? = inconclusive; . = no result shown; ! = a repeat was not active; [ ] = another dose, or the depositor's remark. Compounds with a hit are over-represented: about 1.1% of the library has one in this group of screens.
SMILES,VLA-4 inh,MEP2 TOR yeast,CIT2 TOR yeast,AGP1 TOR yeast,RPL19A TOR yeast,LAP4-GFP MLPCN
COc1ccc(NC(=O)CSc2n[nH]c(=O)n2C2CC2)cc1OC,-,-,-,-,-,-
COc1cc(SC)ccc1C(=O)Nc1cccc(C2OCCCO2)c1,-,-,-,-,-,-
O=C(C1CCN(S(=O)(=O)c2cnc[nH]2)CC1)N1CCc2ccccc2C1,-,454.2[may fluoresce violet],.,-,46.5[may fluoresce violet],-
CC1=C(C)CC(C(=O)NCc2c(F)cccc2Cl)C(C(=O)O)C1 (stereo not drawn),-,-,-,-,-,-
N=c1c(C(=O)NCCc2ccccc2)cc2c(=O)n3ccccc3nc2n1CCCN1CCOCC1,-,443.7[may fluoresce violet],?,?,44.7[may fluoresce violet],-
O=C(Cc1ccccc1)N/N=C/c1ccc(S(=O)(=O)O)o1,-,-,-,-,-,-
COCCCNc1nc(N)c([N+](=O)[O-])c(Nc2cc(OC)ccc2OC)n1,-,-,-,-,-,-
O=C(Nc1ccc2oc(-c3cccnc3)nc2c1)c1ccco1,-,-,-,-,-,201.6
Cc1ccc(C(=O)N2CCN(c3ncccn3)CC2)cc1NC1=NC2CS(=O)(=O)CC2S1 (stereo not drawn),-,-,-,-,-,-
COc1ccc(-n2c(N)c(C(=O)Nc3c(C)n(C)n(-c4ccccc4)c3=O)c3nc4ccccc4nc32)cc1,-,204.7,-,-,-,156.8
O=C(/C=C/c1c(F)cccc1Cl)c1ccc(O)cc1,-,-,-,-,-,249.0
O=C1c2ccccc2NC(c2ccc(Br)s2)N1O (stereo not drawn),-,-,-,-,-,-
COc1ccccc1NC(=O)c1cc(=O)[nH]c2ccccc12,-,-,-,-,-,-
Clc1ccc(-n2cccc2)cn1,-,-,185,-,-,-
Cc1cc(C)c2nc(N3C(=O)C(O)=C(C(=O)c4ccco4)C3c3ccco3)sc2c1 (stereo not drawn),-,315.3[may fluoresce violet],?,?,-,-
CCn1c(SCC(=O)OC2CCCCC2)nnc1-c1ccncc1,-,579.9[may fluoresce violet],?,-,46.9[may fluoresce violet],-
CC(=O)Nc1ccc(NC(=O)c2ccccc2F)cc1,-,177,?,-,-,-
Cc1cccn2c(=O)c3cc(C(=O)NCC4CCCO4)c(=N)n(C4CCCCC4)c3nc12 (stereo not drawn),-,608.5[may fluoresce violet],?,?,-,-
COC(=O)Cc1csc(Nc2ccc(Cl)cc2)n1,-,-,-,-,-,-
CCN(CC)c1ccc2c(Cl)c(Br)c(=O)oc2c1,.,894[may fluoresce violet],?,-,-,556[may fluoresce violet]
CC(=O)C[C@H]1c2cc(F)ccc2S(=O)(=O)N1c1ccc(N(C)C)cc1,-,-,-,-,-,-
COc1ccccc1N1CCN(C2CCCN(Cc3cc(F)cc(F)c3)C2)CC1 (stereo not drawn),-,-,-,154,-,-
Cc1cc(C)c2c(CN3CCN(Cc4ccc5c(c4)OCO5)CC3)cc(=O)oc2c1C,-,255.1[may fluoresce violet],?,-,.,-
COCCCn1c(C(=O)NCCN2CCOCC2)cc2c(=O)n3ccccc3nc21,-,?,-,-,?,-
C[C@H]1CC[C@@]2(O[C@@H](CCO)C[C@H](O)[C@H]2O)O1,-,-,-,-,-,-
SMILES,VLA-4 inh,MEP2 TOR yeast,CIT2 TOR yeast,AGP1 TOR yeast,RPL19A TOR yeast,LAP4-GFP MLPCN
Cc1cccn2c(=O)c3cc(C(=O)NCC4CCCO4)c(=N)n(CC4CCCO4)c3nc12 (stereo not drawn),-,412.2[may fluoresce violet],?,?,24.3[may fluoresce violet],-
CCC1CCCCN1C(=O)COC(=O)c1ccc(Br)o1 (stereo not drawn),-,-,-,-,-,-
O=C(CCCN=C1NS(=O)(=O)c2ccccc21)OCC(=O)c1ccc(F)cc1,-,-,-,-,-,-
C=CCc1c(O)c(CC)cc2c(C)cc(=O)oc12,-,250.9[may fluoresce violet],?,?,45.1[may fluoresce violet],-
CC(=O)Nc1ccc(NC(=O)CS(=O)(=O)c2cn(CC(=O)N3CCCC3)c3ccccc23)cc1,-,-,-,-,-,-
CC(=O)c1cccc(NC(=O)Nc2ccccc2)c1,-,582[may fluoresce violet],?,-,-,-
Cc1cc(=O)oc2c(CN3CCCC3)c(O)c(Cl)cc12,-,524.4[may fluoresce violet],?,-,27.4[may fluoresce violet],-
Cc1cc(=O)n2nc(N3CCC(C(=O)NCc4ccccc4F)CC3)sc2n1,-,-,-,-,-,-
COC(=O)c1cccc(NC(=O)Nc2ccc(Cl)cc2Cl)c1,-,721[may fluoresce violet],?,-,-,-
CN(C)S(=O)(=O)c1cc(C(=O)Nc2ccccc2C(=O)NC2CC2)ccc1Cl,-,-,-,-,-,-
Cn1nc(C(=O)Nc2ccc(Cl)cc2)cc1C(=O)Nc1ccc(Cl)cc1,-,-,-,-,-,-
O=C(c1ccc(Cn2c(=O)[nH]c3ccccc3c2=O)cc1)N1CCN(c2ccc(Cl)cc2)CC1,-,-,-,-,-,-
CCOC(=O)C1CCCN(C(=O)C2CCN(S(=O)(=O)c3cccs3)CC2)C1 (stereo not drawn),-,226[may fluoresce violet],?,-,-,-
CC(=O)c1ccc(N2CCN(C(=O)c3ccc(NC4=NC5CS(=O)(=O)CC5S4)cc3)CC2)cc1 (stereo not drawn),-,-,-,-,-,-
CCOC(=O)c1cnc2c(C#N)c(C)nn2c1-c1ccccc1,-,-,-,-,-,-
CCN(CC)c1ccc(/C=C2\SC(=O)N(C(C)C)C2=O)o1,-,-,-,-,-,256.4
N#CCC(=O)N/N=C/c1ccc(N2N=C(c3ccccc3)CC2c2ccccc2)cc1 (stereo not drawn),-,-,?,-,-,-
CCn1c2ccccc2c2cc(NC(=O)c3cc(OC)c(OC)c(OC)c3)ccc21,-,-,-,-,-,-
O=C(NN1CCOCC1)c1ccc(Cl)cc1[N+](=O)[O-],-,-,-,-,-,-
c1ccc(-c2n[nH]c(-c3ccccn3)n2)nc1,-,179.6![may fluoresce violet],?,?,13.5![may fluoresce violet],-
C=CCOc1ccc(C(c2c(C(=O)O)[nH]c3ccccc23)c2c(C(=O)O)[nH]c3ccccc23)cc1,-,-,-,-,-,-
O=C(CN1CCN(Cc2ccccc2)CC1)Nc1ccc(Br)cc1,-,-,-,-,-,-
N=c1oc2cc(O)ccc2cc1C(=O)Nc1ccc(Cl)cc1,-,227.0[may fluoresce violet],?,?,37.8[may fluoresce violet],-
CC(C)(C)c1ccc(OCC(=O)O/N=C(\N)c2ccncc2)cc1,-,-,-,-,-,-
CC(=O)c1ccc(C(=O)N(CCN(C)C)c2nc3c(Cl)cccc3s2)cc1,-,198[may fluoresce violet],?,?,47[may fluoresce violet],-
O=C1C2C3C=CC(CNS(=O)(=O)c4ccccc4)(O3)C2C(=O)N1c1ccc(Cl)cc1 (stereo not drawn),-,-,-,-,-,-
COc1ccc(OC)c(S(=O)(=O)N2CCC(C(=O)NC3CCCC3)CC2)c1,-,218.9[may fluoresce red and violet],?,?,?,-
CCOC(=O)C1CCCN(C2=NC(=O)/C(=C/c3ccc(N(C)C)cc3)S2)C1 (stereo not drawn),-,-,-,-,-,-
CCOCCN1CCN(C2c3ccccc3CSc3ccccc32)CC1 (stereo not drawn),-,257[may fluoresce violet],?,?,-,-
